Each structure is given as a SMILES string. The campaign covered roughly 370,000 compounds. About 4,800 (1.3%) were called active. The sample as a whole holds a higher share of actives than the screen did. Values without a mark were called inactive.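 Rule for the calls: active = inhibition above about 21% made by adding two undisclosed values (limit read from the data); inactive = the rest.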

For this assay, the target named is Protein arginine N-methyltransferase 1 (Homo sapiens) (UniProt Q99873). Nature of the assay: human PRMT1 activity-probe blockers – biochemical, fluorescence polarization, primary screen (AID 652257). Conditions: recombinant PRMT1, activity-based probe fluorescence polarization; at 2.79 µM; hits give high values. Background: In fluorescence polarisation assays a small probe gives low polarisation when free and higher when bound to something large.
Sequence of Protein arginine N-methyltransferase 1 (Homo sapiens) (Q99873 whole entry, looked up): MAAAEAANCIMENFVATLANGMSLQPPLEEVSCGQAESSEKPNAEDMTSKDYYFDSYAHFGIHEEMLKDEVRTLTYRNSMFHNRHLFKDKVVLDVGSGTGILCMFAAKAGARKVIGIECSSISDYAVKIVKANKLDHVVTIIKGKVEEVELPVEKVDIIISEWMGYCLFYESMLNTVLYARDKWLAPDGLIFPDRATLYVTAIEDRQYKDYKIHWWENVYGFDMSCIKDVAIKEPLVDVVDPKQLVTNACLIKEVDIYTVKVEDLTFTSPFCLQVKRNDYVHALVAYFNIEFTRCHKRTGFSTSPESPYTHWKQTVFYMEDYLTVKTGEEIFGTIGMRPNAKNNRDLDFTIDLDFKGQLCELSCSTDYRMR
What is called inhibition is the drop in the measured response relative to a control, in per cent. `COc1ccc(N2CCN(CCNS(=O)(=O)c3ccc([N+](=O)[O-])cc3)CC2)cc1`: the inhibition was -4.73%. Under `CCOc1ccc2[nH]c(=O)c(CN(Cc3nnnn3CCc3ccccc3)CC3CCCO3)cc2c1` (stereo not given) stands -1.4%. In the case of `COc1ccc(N=Nc2c(-c3ccc(OC)cc3)[nH]oc2=O)cc1`, the inhibition was -0.55%. Turning to `O=C1CCN(CCCc2ccccc2)CCN1CCO`, the inhibition is -6.27%. In the case of `CCOC(=O)C(=O)N(Cc1ccccc1)c1ccccc1C(=O)Nc1cc(OC)ccc1OC` it was -1.5%. Under `COc1cccc(NC(=O)COC(=O)/C=C/c2ccco2)c1` stands 34.6% (active); under `CN(C)C(CNC(=O)CCCOc1ccccc1)c1ccco1` (stereo not given), -0.86%. Under `CCOc1ccc(-n2cnnn2)cc1S(=O)(=O)N1CCC(C)CC1C` (stereo not given) stands -4.54%; under `O=C(NC1CCC1)c1ccc(C#Cc2cccc(F)c2)c[n+]1[O-]`, -4.9%; under `Nc1ccc2nc3c(=O)[nH]c(=S)[nH]c3nc2c1`, 129% (active).

For `O=C(Cc1ccccc1)NCC1OCCc2ccccc21` (stereo not given), the inhibition is 0%. Under `CCOC(=O)C1(Cc2ccc(Cl)cc2)CCN(C(=O)C2=NNC(=O)CC2)CC1` stands 3.16%; under `Cc1cc(S(=O)(=O)NC2CCCC2)ccc1-n1cnnn1`, 3.87%. Under `COc1ccc(NC(=O)CN(C)C(=O)c2cc(C)oc2C)cc1` stands -0.84%; under `COc1ccc(CSc2nnc(SCC(=O)Nc3ccccc3C(F)(F)F)s2)cc1`, -1.07%; under `CCCNC(=O)C1CC(=O)N(c2ccc(OCc3ccccc3)cc2)C1` (stereo not given), -0.86%. In the case of `O=C(O)c1ccccc1CSc1nc2ccccc2s1` it was 40.8% (active).

Turning to `OCCn1c(-c2ccccc2)csc1=Nc1ccccc1`, the inhibition is 63.9% (active).

On to `O=C(CCCCCN1C(=O)C2C3C=CC(C3)C2C1=O)Nc1ccccc1` (stereo not given), for which the inhibition was -2.78%. In the case of `CC(C)CCC(=O)Nc1cc(S(=O)(=O)N2CCOCC2)ccc1N1CCCC1` it was -0.42%; in that of `O=c1cc(CCl)nc2scc(-c3ccccc3)n12`, 6.61%; in that of `COC(=O)C1(CCSC)NC(c2ccc(OC)cc2OC)C2C(=O)N(c3cccc(C(C)=O)c3)C(=O)C21` (stereo not given), -3.15%.

Take `CC(C)(C)OC(=O)NCc1cc(F)ccc1/C=C/S(=O)(=O)NCCc1ccccc1`: the inhibition was -0.49%. In the case of `Cc1ccc(NC(=O)Nc2cc(C)nn2-c2ccccc2)cc1` it was -2.65%. For `CN(C)[C@@H]1C(=O)C(C(N)=O)=C(O)[C@@]2(O)C(=O)C3=C(O)c4c(O)ccc(Cl)c4[C@@H](O)[C@H]3C[C@@H]12`, the inhibition is 32% (active). Under `COC(=O)[C@@]12CCCCC3=C1N(CCC3)C(=O)[C@H]2CC(=O)NCc1cccc2ccccc12` stands 0.96%.

Turning to `O=C(Nc1ccccc1)N1CCN(Cc2nc3ccccc3c(=O)[nH]2)CC1`, the inhibition is 2.82%.

With `CNc1cncc(-c2ccc(NS(C)(=O)=O)cc2)n1`, the inhibition is 4.53%. For `O=C1CC(N2CCN(c3ccc(F)cc3)CC2)C(=O)N1c1ccccc1` (stereo not given), the inhibition is 21.5% (active). Under `CCN(C(=O)c1ccc(Br)cc1)c1ccccc1` stands -3.92%; under `CCOC(=O)c1ccccc1NC(=O)c1c(N)n(C)c(=O)[nH]c1=O`, 1.71%; under `CCc1c(C)c2ccc(OC3CCCCC3=O)cc2oc1=O` (stereo not given), -0.12%. Turning to `Cn1c(=O)[nH]c(=O)c2c1[nH]c(=S)n2Cc1ccccc1`, the inhibition is 4.37%. Regarding `CCCCNC(=O)C[C@H]1C[C@@]2(C(=O)OC)C(=C[C@H](COCc3ccccc3)O[C@@H]2C)N(Cc2ccc(Cl)cc2Cl)C1=O`, the inhibition is -3.14%. In the case of `COc1ccc(N2C(=O)C(O)C2c2ccc(C)cc2)cc1` (stereo not given) it was 3.23%. For the molecule `COc1ccc(Cl)cc1NS(=O)(=O)c1cccc(C(=O)NC2CCC(O)CC2)c1` (stereo not given), the inhibition was -6.68%. In the case of `CC1CN(CC(=O)NC(C)c2ccccc2)CC(C)O1` (stereo not given) it was 0.73%; in that of `O=C(Nc1cccc(F)c1)c1cc(-c2ccco2)nc2ccccc12`, 30.3% (active); in that of `O=C(NC(Cc1ccccc1)C(=O)O)/C(=C\c1ccccc1)NC(=O)c1ccco1` (stereo not given), -0.14%. Under `Brc1ccc(/C=N/N2CCN(C3c4ccccc4-c4ccccc43)CC2)s1` stands -0.5%; under `O=C(/C=C/c1cccc(C(F)(F)F)c1)N1CCN(c2ccccn2)CC1`, 3.3%; under `Cc1ccn(C(CC(=O)c2ccc(Br)cc2)C(=O)O)n1` (stereo not given), 23.6% (active). In the case of `COC(=O)[C@]12C[C@H](CC(=O)N3CCOCC3)C(=O)N(Cc3ccc(Cl)cc3Cl)C1=C[C@H](C(C)C)O[C@@H]2C1CC1`, the inhibition was 3.55%.

Regarding `CC1(C(=O)NCc2ccc3c(c2)OCO3)CCN1CCc1ccccc1` (stereo not given), the inhibition was -4.72%. Under `COC(CNC(=O)[C@H](Cc1ccccc1)NC1(C(=O)NC2CCCCC2)CCCCC1)OC` stands -5.82%; under `Cc1cc(NC(=O)c2ccccc2C)no1`, -1.67%. With `CC(C)(C)c1cc(CN2CCN(CCC#N)CC2)cc(C(C)(C)C)c1O`, the inhibition is 9%. In the case of `Cc1cccc2cc3c(N)c(C(=O)N4CCCc5ccccc54)sc3nc12` it was 38% (active); in that of `O=C(COC(=O)c1ccc2ncsc2c1)Nc1ccc(Cl)cc1`, 14.3%; in that of `CCOC(=O)N1CCN(C(=O)C[C@H]2C[C@@]3(C(=O)OC)C(=C[C@H](C(C)(C)C)O[C@@H]3C)N(Cc3ccc(Cl)cc3Cl)C2=O)CC1`, 1.72%. `N#C/C(=C\c1ccccc1)c1n[nH]c(Cn2cncn2)n1`: the inhibition is -3.96%. Under `Cc1ccc(-c2nnc(SCC(=O)Nc3ccc(Oc4ccccc4)cc3)n2Cc2ccco2)cc1` stands 4.18%; under `COc1ccc(C2CC(c3cccs3)=Nc3ccccc3S2)cc1OC` (stereo not given), 63.7% (active). Regarding `N[C@@H](Cc1ccccc1)C(=O)N1CCC[C@@H]1C(=O)N1CCC2CCN(S(=O)(=O)c3ccccc3)CC21` (stereo not given in full), the inhibition is 3.14%. In the case of `COc1ccc(N(C)C(=O)C2CCN(S(=O)(=O)c3cccc4nsnc34)CC2)cc1` it was -1.3%; in that of `CCNC(=O)CC1C(=O)N(c2ccc(F)cc2)C(=O)N1CCc1sccc1C` (stereo not given), -2.07%; in that of `CCOC(=O)[C@]12CCCC=C1N(Cc1ccc(OC)cc1)C(=O)[C@@H]2CC(=O)NCc1cccs1`, 7.82%.

Regarding `Cc1cc(C)cc(C(=O)NC2C(=O)N3C(C(=O)O)=C(CSc4nnc(C)s4)CSC23)c1` (stereo not given), the inhibition is 39.9% (active).

On to `O=C(O)c1cc(S(=O)(=O)N2CCCCCC2)c(Cl)cc1Cl`, for which the inhibition is -2.22%. Under `C=CC1=CCN(S(=O)(=O)C(C)(C)C)[C@@H]1CCO` stands -1.03%. Under `Oc1c(C=Nc2cccc3nsnc23)ccc2ccccc12` stands 27.2% (active); under `CCn1c(=S)sc2c(=O)n(CC(=O)Nc3ccc(OC)cc3)c(C)nc21`, 0.4%. Under `CCC(CO)Nc1cccc2c1S(=O)(=O)N(Cc1cn(Cc3ccccc3C(F)(F)F)nn1)Cc1ccccc1O2` (stereo not given) stands 0.43%. Consider `CCCCC(=O)N[C@@H]1CC[C@@]23CCCN2C(=O)CCC[C@H]3[C@H]1C`, for which the inhibition is -1.5%.

For `COc1cccc(N2C(=O)CC(N3CCN(S(=O)(=O)c4ccccc4)CC3)C2=O)c1` (stereo not given), the inhibition was 4.31%. In the case of `COc1cccc(/C=C2\CC3(OC(C)=O)CCCN2C3)c1` (stereo not given) it was -1.33%; in that of `Cc1ccccc1CN1C[C@@H]2C[C@@H](c3cn(C)nc3-c3ccccc3)N3CCC[C@@]23C1=O`, 67.8% (active).

For the molecule `O=C(Cc1ccc(-c2ccccc2)cc1)NC(c1ccccc1)c1ccccc1`, the inhibition is 44.1% (active). In the case of `Cc1cc(NC(=O)COC(=O)/C=C/c2ccc(C)o2)no1` it was 5.65%; in that of `COc1ccc(CCN2C(=O)C3CC=C(C)CC3C2=O)cc1OC` (stereo not given), 0.69%; in that of `O=S(=O)(c1ccc2c(c1)OCCO2)N1CCc2ccccc21`, -3.53%. In the case of `COCCN1C(=O)C(=O)/C(=C(/O)c2ccc(S(=O)(=O)N3CCOCC3)cc2)C1c1ccc(OC)c(OC)c1` (stereo not given) it was 4.25%. Under `CCC(=O)c1c(CC)c2n3c1=CC[C@H]3CC(Br)C=2` (stereo not given in full) stands 0.28%; under `CC(=O)N1CCc2cc(S(=O)(=O)NCCC(=O)N3CCCC3)ccc21`, 0.09%; under `CC1=CC(C)(C)Nc2ccc(OC(=O)CN3C(=O)C4CCCCC4C3=O)cc21` (stereo not given), 0.85%. For the molecule `C=CCN1C(=O)[C@@H](CC(=O)NCCCOCCCC)[C@]2(C(=O)OCC)CCCCC/C=C/12`, the inhibition was 2.37%. On to `O=C1CCCCC1Sc1ccc(Cl)cc1[N+](=O)[O-]` (stereo not given), for which the inhibition is 48.8% (active). In the case of `Cc1nc(NC(=O)C(C)(C)C)sc1[N+](=O)[O-]` it was -3.06%. In the case of `COc1ccc(Cc2nnc(SCC(=O)N(c3ccccc3)C(C)C)n(N)c2=O)cc1` it was -6.66%; in that of `Nn1c(SCC(=O)N2c3ccccc3Sc3ccccc32)nnc1-c1n[nH]c2c1CCC2`, 5.44%.

Turning to `COC(C[C@@H](O)[C@H](C)[C@H](O)COCc1ccccc1)OC`, the inhibition is -0.18%. Take `CNC(=S)NNC(=O)c1ccc(N(C)C)cc1`: the inhibition is -0.78%.

In the case of `CCOC(=O)c1ccccc1NC(=O)CSc1nc2c(sc(=S)n2CC)c(=O)[nH]1`, the inhibition is 19%. Turning to `Cc1noc(C)c1C(=O)OC(C)C(=O)Nc1ccc2c(c1)OCO2` (stereo not given), the inhibition is -4.06%. Under `O=C(OCc1cn([C@@H]2C[C@H](c3ccc(Cl)cc3)N(Cc3cccs3)C[C@H]2O)nn1)c1ccccc1` stands 6.65%. In the case of `Cc1sc2nc(CSCC(=O)NC3CCCCC3)[nH]c(=O)c2c1C`, the inhibition is 22.1% (active). In the case of `COc1ccc(-c2nn(C)c(=O)c3ccccc23)cc1NC(=O)COc1ccccc1` it was 3.05%; in that of `CCC[C@H]1C(=O)CC[C@@]23CCCN2C(=O)CCC[C@@H]13`, 1.57%. Under `CCOC(=O)Cc1csc(SCC(=O)Nc2ccc(C)cc2F)n1` stands 1.96%; under `O=C(O)c1ccc(/C=C2\SC(=S)N(NC(=O)c3ccc(Br)cc3)C2=O)cc1`, 30.2% (active).

Source of the values: PubChem BioAssay AID652257 (The Scripps Research Institute Molecular Screening Center, 2013).
